From PubChem BioAssay
HT1080 IDH1KD tx: HT-1080 IDH1 knockdown cell toxicity (counter line). HT-1080 IDH1 knockdown viability, ATP luminescence, 48 h. Potency, µM (highest dose often 46.1 µM), actives largely listed as cytotoxic. 2% of 360,000 active. AID 686971
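CellTiter-Glo luminescence after 48 h compound exposure at 37 degrees C of IDH1-knockdown HT-1080 cells in 5% FBS RPMI. %Activity scaled between DMSO wells and cell-free media wells, with curves fitted and assigned curve classes.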
DT40 TDP1 CPT: growth inhibition of DT40 Tdp1-/-;hTDP1 cells with camptothecin (screen for TDP1 inhibitors) | chicken DT40 Tdp1-/-;hTDP1 cells + 20 nM CPT, ATP luminescence, 48 h | Potency, µM (top dose mostly 46.2 µM), actives largely listed as inhibitors | 12% of 420,000 active | AID 686979; further: nearly all actives have a fitted effect of over 55% in size
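Chicken DT40 Tdp1-/- cells stably complemented with human TDP1 were seeded at 400 cells/well in medium containing 20 nM camptothecin, exposed to pin-transferred compounds, and grown at 37 °C for at least 48 hr. Viability was read as ATP luminescence.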
IL1B secr inh: inhibitors of inflammasome signaling (IL-1 beta secretion); THP-1 LPS/ATP IL-1B secretion, AlphaLISA, 16 h; active compounds read low; activity change, % at 57.5 µM; 4.7% of 360,000 active; in the data active means activity change below about -50%; inconclusive means mostly about -30% to -49%
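Secreted IL-1B measured by AlphaLISA bead assay after 16 h compound exposure of THP-1 cells; compounds (final up to 57.5 uM) added 1 h before LPS (250 ng/mL) and ATP (1.25 mM) stimulation; lower signal means less secretion.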
HT1080NT lethal: kills 2HG-producing HT-1080-NT fibrosarcoma cells | HT-1080-NT fibrosarcoma viability, CellTiter-Glo ATP luminescence, 48 h | Potency, µM (doses to about 46.1 µM), actives largely listed as cytotoxic | 1.6% of 360,000 active;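 further: NT is the 2HG producing partner of a matched IDH1 knockdown line; nearly all actives have a fitted effect of over 55% in size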
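HT-1080-NT; 750 cells/well; 5% FBS RPMI; 48 h compound, 37 degrees C; CellTiter-Glo luminescence; curve fitting and curve-class assignment.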
DT40 TDP1 no CPT: qHTS for Inhibitors of human tyrosyl-DNA phosphodiesterase 1 (TDP1): qHTS in cells in absence of CPT; DT40 Tdp1-/- hTDP1 cells, no CPT, ATP luminescence, 48 h; Potency, µM (series often up to 46.2 µM), actives largely listed as inhibitors; 15% of 420,000 active; AID 686978, 2013; further: nearly all actives have a fitted effect of over 55% in size
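Camptothecin absent (DMSO only). Human TDP1-complemented DT40 knockout cells, 400 cells/well, 37 °C for minimum 48 hr; ATP measured via CellTiter-Glo, 30 min dark incubation, luminescence.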
Hits are given with their value; i = inactive; ? = inconclusive; nt = no result given; [ ] = dose if it differs, or a comment. Compounds with a hit are over-represented: about 19% of the library has one in this group of screens. Unless noted, the call rests on the fitted dose curve; in most records, active means well fitted curve in the direction sought with a large enough effect; inconclusive means small, poorly fitted or top-dose-only effect, or another doubt; inactive means no such curve, though single readings can be large; an effect the other way counts as inactive or inconclusive.

SMILES	HT1080 IDH1KD tx	DT40 TDP1 CPT	IL1B secr inh	HT1080NT lethal	DT40 TDP1 no CPT
CN(C)c1ccc(-c2cncnc2NCc2cccnc2)cc1	nt	?	nt	nt	i
Cc1ccc(Cl)cc1NC(=O)NCCN1CCCCC1	i	i	i	i	i
COc1cc(NC(=O)COc2cc(O)c3c(c2)OC(C)(C)CC3=O)cc(OC)c1OC	?	0.46µM	i	i	0.26µM
COCc1c(C(=O)NC2CCCC2)cnn1-c1nccc(-c2cc(C)sc2C)n1	nt	i[9.04 µM]	nt	nt	?
NC(=O)CC(NC(=O)c1ccc(Br)cc1)c1ccc(N2CCN(c3ccccn3)CC2)c([N+](=O)[O-])c1 (stereo not drawn)	i	23µM	i	i	21µM
Cc1ccc(-c2nc3cnccn3c2Nc2ccccc2)o1	i	21µM	i	i	21µM
O=C(Cc1ccc(-c2ccccc2)cc1)NCCS(=O)(=O)N1CCN(c2ccc(F)cc2)CC1	nt	i	nt	nt	i
Cc1nc(CC(=O)NNS(=O)(=O)c2cccc(Cl)c2Cl)cs1	i	i	i	i	i
O=S(=O)(Nc1ccccc1N1CCCCC1)c1ccc(Cl)s1	i	10µM	i	i	8.2µM
NC(=S)NN=C1c2ccccc2-c2cc(Br)ccc21	i	5.2µM	i	i	3.7µM
CCOC(=O)c1cccc(NS(=O)(=O)c2cc(Br)cc3c2N(C(=O)C2CC2)CC3)c1	nt	?	nt	nt	23µM
S=C(c1ccc2c(c1)OCO2)N1CCCC1	i	i	i	i	i
Cc1ccc(CN2C(=O)CSCC2(C)C(=O)NC(C)C)cc1 (stereo not drawn)	i	i	i	i	i
O=C1C=CC2(O[C@H](c3ccccc3)[C@@H](c3ccccc3)O2)[C@H](Sc2ccccc2O)C1	3.3µM	0.46µM	-117	4.6µM	0.58µM
Cc1c(C(=O)N(C)C2CCCCC2)sc2ncnc(N3CCN(c4ccccc4)CC3)c12	?	13µM	i	?	15µM
Cc1ccc(C)c(Cn2c3ccccc3c3cnn(CC(=O)NC4CCCCCC4)c(=O)c32)c1	nt	?	nt	nt	13µM
COc1ccc(OC)c2sc(N(Cc3cccnc3)C(=O)c3ccco3)nc12	nt	?	nt	nt	21µM
O=C(Nc1cccc(OC(F)(F)F)c1)C1Cc2c(-c3ccccc3Oc3ccccc3)ccnc2O1 (stereo not drawn)	?	?	i	?	?
O=C(NCCc1ccc(Cl)cc1)c1cnc2sc(N3CCCC3)nn2c1=O	nt	6.51µM	nt	nt	4.11µM
O=C(Oc1cccc2cccnc12)c1cccc([N+](=O)[O-])c1	?	0.92µM	-98.8	?	0.731µM
CC(C)CC1C(=O)N(Cc2cn(CC3CCCCC3)nn2)CCS(=O)(=O)N1Cc1ccc(-c2cccc(CO)c2)cc1 (stereo not drawn)	?	21µM	i	?	23µM
O=C(NNC(=O)c1cc(-c2ccncc2)nc2ccccc12)c1cccc(Cl)c1	i	i	i	i	i
O=C(Nc1ccc(N2CCCCCC2)cc1)c1cccc(S(=O)(=O)N2CCOCC2)c1	?	7.3µM	i	i	4.1µM
Cc1ccc2c(c1)sc1nc(=O)n(-c3ccc(Cl)cc3)c(=O)n12	i	i	i	i	i
CC(=O)Nc1ccc(-c2noc(-c3csc([C@@H]4C[C@H](O)[C@@H](CO)O4)n3)n2)cc1	i	i	-54.6	?	i
SMILES	HT1080 IDH1KD tx	DT40 TDP1 CPT	IL1B secr inh	HT1080NT lethal	DT40 TDP1 no CPT
Cc1ccc(C(=O)N(CC(=O)NC2CCCC2)c2ccccc2Cl)s1	i	i	i	i	?
CC1CCC(C(=O)NNC(=O)c2cc(-c3ccco3)[nH]n2)CC1 (stereo not drawn)	i	18µM	i	i	16µM
Cc1ncc(CO)c(C=O)c1O	nt	i	nt	nt	i
COc1cc(/C=N/NC(=O)c2ccccc2Cl)ccc1Oc1ccc([N+](=O)[O-])cn1	i	?	i	i	?
C=CCn1c(=O)c(C(=O)NCc2ccccc2Cl)c(O)c2ccccc21	i	?	i	i	?
COCCNC(=O)Nc1ccc2nc(-c3cccs3)c(-c3cccs3)nc2c1	i	?	-54	i	?
COc1ccc(-n2ncc(C(=O)NC3CC3)c2C2CCN(C(=O)OC(C)(C)C)CC2)cc1	i	i	i	i	i
COc1ccc(OCC2c3cc(OC)c(OC)cc3CCN2C(=O)c2c(F)cccc2F)cc1 (stereo not drawn)	nt	i	nt	nt	?
O=C(COC(=O)c1ccc(O)cc1)c1ccc(S(=O)(=O)N2CCCCC2)cc1	i	i	i	i	i
O=C(Nc1ccc(NC(=O)c2ccc3c(c2)OCCO3)cc1)c1ccccc1	?	?	i	16.4µM	i
O=C(Nc1cc(C(F)(F)F)ccc1F)C1Cc2c(-c3ccccc3Oc3ccccc3)ccnc2O1 (stereo not drawn)	?	?	i	?	18µM
O=[N+]([O-])c1ccc2[nH]c(O)c(N=NC(=S)NCC3CCCO3)c2c1 (stereo not drawn)	i	?	i	i	15µM
Cc1ccc(S(=O)(=O)Nc2nc(-c3ccccc3)cs2)cc1	i	i	i	i	i
FC(F)(F)COc1ccc(-c2nnc(SCc3ccccc3)o2)cn1	i	i	i	i	i
CN(C)S(=O)(=O)c1ccc(C(=O)/C=C/c2cccnc2)cc1	i	8.2µM	i	i	20.6µM
COc1ccc(-c2noc(CSc3nnc(C)n3-c3ccc(F)cc3)n2)cc1	nt	?	nt	nt	i
C(=Cc1nc2ccccc2o1)c1ccc2c(c1)OCO2	?	i	i	i	?
CCCc1c(C(=O)NNc2ccccc2OC)cnn1-c1ccccc1	i	i	-52	i	i
Cc1ccc(-n2c(=O)c3cccnc3n2CC(=O)NCc2ccc(Cl)cc2)cc1	nt	i	nt	nt	i
CN1C[C@@H]2C[C@H]1CN2c1cc2c(cc1F)c(=O)c(C(=O)O)cn2C1CC1	nt	6.7µM	nt	nt	6.7µM
COc1ccc(NC(=O)N(C)C[C@H]2Oc3ccc(NC(=O)CCN4CCOCC4)cc3C(=O)N([C@@H](C)CO)C[C@H]2C)cc1	i	i	i	i	i
CSc1ccc(CN2CCC(N3CCC(C(=O)NC4CC4)CC3)CC2)cc1	i	21µM	i	i	8.2µM
COc1ccc(CNC(=O)C2(CC3CC(c4ccccc4)=NO3)CCN(C(=O)C3CCCC3)CC2)cc1 (stereo not drawn)	i	?	i	i	i
CCNC(=S)Nc1ccc(S(=O)(=O)Nc2cc(C)nc(C)n2)cc1	i	i	i	i	i
COc1ccccc1CNC(=O)COC(=O)c1cccnc1SCC(=O)NCc1ccccc1OC	i	?	i	i	?
CC(C)N1C(=O)N(c2cccc(Cl)c2)C(C)(O)CC1(C)C (stereo not drawn)	i	i	i	i	i
Cc1ccc(Cn2c(CCC(=O)O)nc3ncccc3c2=O)cc1	i	i	i	i	i
O=C(NCCNC(=O)c1ccccc1F)c1ccccn1	i	i	i	i	i
